Results taken from PubChem BioAssay (NCATS).
Results filed as inconclusive are left out. Entries that show only a call come without a potency. Calls of active or inactive are those of the source. The call rests on the fitted dose curve; in most records, active means well fitted curve in the direction sought with a large enough effect; inconclusive means small, poorly fitted or top-dose-only effect, or another doubt; inactive means no such curve, though single readings can be large; an effect the other way counts as inactive or inconclusive.

Legend:
[1] = target: Aldehyde dehydrogenase, mitochondrial (Homo sapiens) (UniProt P05091); assay: qHTS for Inhibitors of the Aldehyde Dehydrogenase Family (ALDH2) Primary screen (AID 2061308); settings: ALDH2 enzyme inhibition qHTS, 1536-well; series mostly up to 56 µM; further: nearly all actives have a fitted effect of over 55% in size
[2] = target: Aldehyde dehydrogenase 1A1 (Homo sapiens) (UniProt P00352); assay: qHTS for Inhibitors of the Aldehyde Dehydrogenase Family (ALDH1A1) Confirmatory screens (AID 2061316); settings: ALDH inhibition qHTS; series mostly up to 47.3 µM; further: nearly all actives have a fitted effect of over 65% in size; further: potency means the concentration at half of the fitted maximal effect
[3] = target: Retinaldehyde dehydrogenase 3 (Homo sapiens) (UniProt P47895); assay: qHTS for Inhibitors of the Aldehyde Dehydrogenase Family (ALDH1A3) Confirmatory screens (AID 2061311); settings: ALDH inhibition qHTS; series mostly up to 46 µM; further: nearly all actives have a fitted effect of over 60% in size
[4] = target: Retinaldehyde dehydrogenase 3 (Homo sapiens) (UniProt P47895); assay: qHTS for Inhibitors of the Aldehyde Dehydrogenase Family (ALDH1A3) Primary screen (AID 2061315); settings: ALDH inhibition qHTS; series mostly up to 56 µM
[5] = BET inhibitor-based combinations targeting novel dependencies in MECOM-rearranged (r) AML: UCSD-AML1 cell line (AID 2202235); settings: UCSD-AML1 AML cells viability, CellTiter-Glo, 48 h; series mostly up to 46 µM; further: nearly all actives have a fitted effect of over 40% in size; further: potency means the concentration at half of the fitted maximal effect
In short: (§1)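 Each compound is tested in an 11-point concentration series against 500 seeded cells/well for 48 hr. The luminescent viability signal is normalized to DMSO and blank wells, then reduced to AUC and a cell-line-centred Z-AUC.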

[6] = BET inhibitor-based combinations targeting novel dependencies in MECOM-rearranged (r) AML: AML-194 cell line (AID 2202237; further: nearly all actives have a fitted effect of over 40% in size); settings: AML-194 (MECOM-r AML) viability, CellTiter-Glo, 48 h; series mostly up to 46 µM
In short: (§2)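 A 48 hr incubation preceded viability reading by CellTiter-Glo, with 15 min room-temperature development. Dose series had 11 points; normalization used DMSO and empty wells; AUC was computed and mean-centered per line as Z-AUC.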

[7] = BET inhibitor-based combinations targeting novel dependencies in MECOM-rearranged (r) AML: OCI-AML3 cell line (AID 2202232); settings: CellTiter-Glo luminescence, 48 h; Potency: OCI-AML3 viability; series mostly up to 46 µM; further: potency means the concentration at half of the fitted maximal effect; nearly all actives have a fitted effect of over 35% in size
In short: as §2

[8] = BET inhibitor-based combinations targeting novel dependencies in MECOM-rearranged (r) AML: HNT-34 cell line (AID 2202234); settings: HNT-34 AML viability, CellTiter-Glo luminescence, 48 h; series mostly up to 46 µM; further: potency means the concentration at half of the fitted maximal effect; nearly all actives have a fitted effect of over 35% in size
In short: as §1

[9] = target: Retinaldehyde dehydrogenase 3 (Homo sapiens) (UniProt P47895); assay: qHTS for Inhibitors of the Aldehyde Dehydrogenase Family (ALDH1A3) Validation screen (AID 2061312); settings: ALDH1A3 enzyme inhibition qHTS validation, fluorescence; series mostly up to 84.7 µM; further: nearly all actives have a fitted effect of over 45% in size
[10] = target: Retinal dehydrogenase 2 (Homo sapiens) (UniProt O94788); assay: qHTS for Inhibitors of the Aldehyde Dehydrogenase Family (ALDH1A2) Confirmation screens (AID 2061314); settings: ALDH1A2 enzyme inhibition qHTS confirmation; series mostly up to 45.9 µM; further: nearly all actives have a fitted effect of over 65% in size; further: potency means the concentration at half of the fitted maximal effect

## O=C1Cc2cc(S(=O)(=O)N3CCN(c4ccc(O)cc4)CC3)ccc2N1
[1]
  Potency: inactive
[2]
  Potency: 11.3 µM (active)

## Nc1ccccc1S(=O)(=O)Nc1cccc2cccnc12
[1]
  Potency: inactive
[2]
  Potency: inactive

## N#Cc1cccc(C(=O)Nc2ccc3c(N4CCOCC4)ncnc3c2)c1
[3]
  Potency: inactive

## [2H]C([2H])(Nc1nc(-c2ccccc2C([2H])(C([2H])([2H])[2H])C([2H])([2H])[2H])ncc1C)c1ccc(-n2ccnn2)cc1
[1]
  Potency: inactive
[4]
  Potency: inactive
[5]
  Potency: inactive
[6]
  Potency: inactive

## Cn1cc(-c2cnn3c(N)c(Br)c(C4CCCNC4)nc23)cn1 (centres undefined)
[1]
  Potency: inactive
[7]
  Potency: 10.5 µM (active)
[8]
  Potency: 10.5 µM (active)
[5]
  Potency: 5.25 µM (active)

## Oc1cc(-c2cccnc2)cc2cccnc12
[4]
  Potency: inactive

## C=CC(=O)N1CCC[C@@H](n2nc(-c3cccc(C(=O)Nc4ccc(C(C)C)c(C)c4)c3)c3c(N)ncnc32)C1
[9]
  Potency: inactive
[4]
  Potency: inactive

## C=CC(N)CCC(=O)O (centres undefined)
[9]
  Potency: inactive

## O=C(Cn1nc(-c2ccncc2)ccc1=O)NCCc1ccccc1
[4]
  Potency: inactive

## CC(C)(C)OC(=O)N1CCN(c2ccc(NCc3cc(-c4ccc(C#N)cc4)co3)cc2)CC1
[4]
  Potency: inactive

## O=C1CCCC2=C1C1(CCSCC1)N=C(Nc1nc3ccccc3o1)N2
[4]
  Potency: inactive

## Cc1ccc(N[S+](=O)([O-])c2cc3c(cc2CCc2ccccc2)NC(=O)CO3)cc1C
[4]
  Potency: inactive

## COc1ccc(C2c3c(N)nc(Cc4ccccc4)nc3Oc3ccc4ccccc4c32)cc1OC (centres undefined)
[4]
  Potency: inactive

## O=C(Cc1ccc(Cl)c(Cl)c1)Nc1ccc(S(=O)(=O)Nc2cncnc2)cc1
[4]
  Potency: inactive

## Nc1ccc(-c2ccnc(NCCCNC(=O)c3c(Cl)cccc3Cl)n2)cc1
[4]
  Potency: inactive

## Cc1ccnc(NC(=S)N2CCN(c3ccccc3C(F)(F)F)CC2)c1
[4]
  Potency: inactive

## CCOC(=O)c1ccc(-c2ccc3ncnc(N(C)Cc4ccc(C)o4)c3c2)o1
[4]
  Potency: inactive

## O=C(CSc1nnc(-c2cccc([S+](=O)([O-])N3CCCC3)c2)n1-c1ccccc1)Nc1ccc(Br)cc1
[4]
  Potency: inactive

## Cc1c(C(N)=O)[nH]c2c1C(=O)CC(c1ccco1)C2 (centres undefined)
[4]
  Potency: inactive

## O=C(O)C1NCc2[nH]cnc2C1c1ccccc1 (centres undefined)
[10]
  Potency: 4 µM (active)
[4]
  Potency: inactive
[2]
  Potency: 11.3 µM (active)

## CN1CCN(c2cccc(Nc3nn4c(=O)c5ccc(C(F)(F)F)cc5nc4s3)c2)CC1
[4]
  Potency: inactive

## CS(=O)(=O)c1ccc(C(=O)OCC(=O)N2CCN(C3CCCCC3)CC2)cc1[N+](=O)[O-]
[4]
  Potency: inactive

## Oc1ccc(CNc2ccccn2)c2cccnc12
[4]
  Potency: inactive

## CCCCOc1ccc(S(=O)(=O)n2c(C)nc3ccccc32)cc1
[4]
  Potency: inactive

## COc1ccnc(NCc2ccc(O)c3ncccc23)c1
[4]
  Potency: inactive

## Cc1cc(C)n2ncc(C(=O)Nc3ccccc3)c2n1
[4]
  Potency: inactive

## COc1ccc(C2Cc3ccccc3C(=O)N2Cc2ccccc2)cc1COc1ccc(NC(C)=O)cc1 (centres undefined)
[4]
  Potency: inactive

## Cc1ccc(NS(=O)(=O)c2ccc3c(c2)CCO3)cc1C
[4]
  Potency: inactive

## Cc1csc(CNc2ncnc3ccc(-c4ccc(C(C)O)o4)cc23)n1 (centres undefined)
[10]
  Potency: 5.65 µM (active)
[4]
  Potency: inactive
[2]
  Potency: 11.3 µM (active)

## Cc1ccc(CN(C)c2ncnc3ccc(-c4ccc(CO)o4)cc23)o1
[10]
  Potency: 11.3 µM (active)
[4]
  Potency: inactive
[2]
  Potency: 2.52 µM (active)

## Cc1ccc(-c2nc3ccccc3s2)cc1NC(=O)c1ccc(-c2cccc(Cl)c2)o1
[10]
  Potency: 22.5 µM (active)
[4]
  Potency: inactive
[2]
  Potency: 8.96 µM (active)

## O=S1(=O)N=C(Sc2cccc3cccnc23)c2ccccc21
[10]
  Potency: inactive
[4]
  Potency: inactive
[2]
  Potency: 15.9 µM (active)

## Cc1ccc(-c2ccc(=O)n(CC(=O)NCCCc3ccccc3)n2)cc1
[4]
  Potency: inactive

## O=[N+]([O-])c1cc(C(F)(F)F)ccc1N1CCN(C(=S)Nc2cc(Cl)ccn2)CC1
[10]
  Potency: 14.2 µM (active)
[4]
  Potency: inactive
[2]
  Potency: 5.04 µM (active)

## O=C1CCc2cc([S+](=O)([O-])Nc3ccc(Cl)c(Cl)c3)c(NCCCO)cc2N1
[4]
  Potency: inactive

## Cc1c(C(=O)OCc2ccco2)[nH]c2c1C(=O)CC(c1ccco1)C2 (centres undefined)
[10]
  Potency: 3.18 µM (active)
[4]
  Potency: inactive
[2]
  Potency: 1.42 µM (active)

## CCOc1ccc(C(=O)N2CCN(Cc3cc(=O)n4nc(-c5cccc(OC)c5)sc4n3)CC2)cc1
[10]
  Potency: inactive
[2]
  Potency: 6.47 µM (active)

## Cc1cc(/C=C/C#N)cc(C)c1Nc1nc(Nc2ccc3n[nH]nc3c2)c2[nH]cnc2n1
[4]
  Potency: inactive

## CC(=O)NC(c1ccco1)c1cc(Cl)c2ccc(N(C)C)nc2c1O (centres undefined)
[4]
  Potency: inactive

## Cn1c2cc([N+](=O)[O-])sc2c2cnn(Cc3ccccc3F)c(=O)c21
[4]
  Potency: inactive
